Methyltransferases = Primary Screen for Target Class Profiling of Small Molecule Inhibitors of Methyltransferases. AID 1745853, 2022. calls only at 40 µM. 3.9% of 25,000 active. purified enzyme, MTase-Glo SAH luminescence; stronger effect = lower value; call rule not given here
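Each enzyme was reacted with SAM and its substrate, with compounds tested once at 40 uM; SAH formed was read by MTase-Glo luminescence.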
MTase-Glo counter = detection enzyme interference, methyltransferase counter-screen; 6% of 180 active; AID 1745851; Potency, µM (top dose mostly 57.3 µM), for the others: top-dose activity change, negative = inhibition, actives largely listed as inhibitors; MTase-Glo coupled enzymes, SAH conversion luminescence, no MTase; shares compounds with Methyltransferases; active = well fitted inhibition curve with a large enough effect; note: potency is the fitted concentration of half-maximal effect
Numbers without * were called inactive; i = inactive; + = active, no number; ! = not active in a repeat; [ ] = dose if it differs, or a comment. Only a selection was taken, and hits are over-represented in it overall. % is set by controls: 0 for no effect and ±100 for the full control effect.

SMILES | Methyltransferases | others
Cc1cc(F)ccc1[C@H]1C[C@@H](N2CCN3C(=O)CC[C@H]3C2)CCN1C(=O)N(C)[C@H](C)c1cc(C(F)(F)F)cc(C(F)(F)F)c1 | i
O=C(NCCCN1CCc2ccccc2C1)C1CCc2ncc(-c3ccc(F)cc3)n2C1 (stereo unspecified) | + | MTase-Glo counter=-2%
CCOC(=O)c1ccc(NS(=O)(=O)c2ccc3c(c2)n(C)c(=O)n3C)cc1 | i
CC(C)Cn1c(=O)c2ccc(Cl)cc2n2c(SCC(=O)Nc3cccc(Cl)c3)nnc12 | i
Cc1coc2c1C(=O)C(=O)c1c-2ccc2c(C)cccc12 | i
CC1(C(=O)NCc2ccccc2)Cn2cnc(C(=O)NCCc3ccco3)c2C(=O)N1C1CC1 (stereo unspecified) | i
Cc1ccc(CCNC(=O)c2cc3n(n2)CC(C)(C(=O)NC2CCCC2)N(C)C3=O)cc1 (stereo unspecified) | i
CN(C)CCOCC1(C)COc2ccc(C(=O)Nc3ccc4[nH]ccc4c3)cc2N1 (stereo unspecified) | + | MTase-Glo counter=-1%[85.7 µM]
Cc1cccc(S(=O)(=O)N2[C@@H]3CC[C@H]2CC(NC(=O)c2ccncc2)C3)c1 (stereo partly specified) | i
CCOC(=O)c1cc2n(n1)CC(C)(C(=O)NCCC(C)C)N(c1cc(C)cc(C)c1)C2=O (stereo unspecified) | i
Cc1cccc(CNC(=O)c2ncn3c2C(=O)N(C2CC2)C(C)(C(=O)NC2CCCC2)C3)c1 (stereo unspecified) | i
COC(=O)C(Cc1c[nH]c2ccccc12)NC(=O)c1ccc(Br)cc1 (stereo unspecified) | i
O=C(CCc1nnc2n(CCc3ccccc3)c(=O)c3ccccc3n12)NCCc1ccccc1 | i
COc1cc(/C=C/C(=O)OC2CC3CCC2(C)C3(C)C)ccc1O (stereo unspecified) | i
CN(C)Cc1nnc(C2CC(NC(=O)Cc3c(F)cccc3Cl)C2)n1C (stereo unspecified) | i
CC(C)C1NC(=O)C(CC2(O)c3ccccc3N3C(=O)C(Cc4ccccc4)NC32)NC1=O (stereo unspecified) | i
O=C(CC1CCOCC1)N1CCN(c2ncccn2)CC1 | i
OC1(Cn2ccnc2)CCN(Cc2ccccc2Cn2cccn2)CC1 | + | MTase-Glo counter=-1%
COC(=O)[C@@H]1Cc2ncn(Cc3ccc(Cl)cc3)c2CN1CCCc1ccccc1 | + | MTase-Glo counter=11µM*
CC(=O)N1CCN(C(=O)c2ccc3oc(-c4ccccn4)nc3c2)CC1 | i
O=S(=O)(Nc1ccc(F)cc1)c1ccc2[nH]c3c(c2c1)CCCC3 | i
O=C(NCCCc1ccccc1)C1CCC(CNS(=O)(=O)c2cccc3nsnc23)CC1 (stereo unspecified) | i
C[C@H](NC(c1cccc2[nH]c(=O)c(=O)[nH]c12)P(=O)(O)O)c1ccc(Br)cc1 (stereo partly specified) | i
COCCNC(=O)c1ncn2c1C(=O)N(C1CC1)C(C)(C(=O)NCc1cccc(C)c1)C2 (stereo unspecified) | i
Nc1ncnc2c1ncn2[C@@H]1O[C@H](COP(=O)(O)OP(=O)(O)OP(=O)(O)OP(=O)(O)OC[C@@H]2O[C@H](n3cnc4c(N)ncnc43)[C@@H](O)[C@H]2O)[C@@H](O)[C@H]1O | i
SMILES | Methyltransferases | others
C/C=C(\C)C(=O)OC1CC2C(CC=C3CC(OC4CC(OC)C(OC5CC(OC)C(OC6CC(OC)C(OC7CC(OC)C(OC8CC(OC)C(OC9OC(CO)C(O)C(O)C9O)C(C)O8)C(C)O7)C(C)O6)C(C)O5)C(C)O4)CCC32C)C2(O)CCC(C(C)=O)C12C (stereo unspecified) | i
CCc1cc2c(cc3n2CC(C)(C(=O)NC2CCCCC2)N(Cc2ccc(Cl)cc2)C3=O)s1 (stereo unspecified) | i
O=C(c1ccc(Cl)cc1)N1CC2(CCN(CC3CC3)CC2)Cc2ccccc21 | + | MTase-Glo counter=-1%
CCOC(=O)N1CCC(CN(Cc2ccc(Cl)cc2)Cc2ccc([N+](=O)[O-])s2)C1 (stereo unspecified) | +
Cc1ccc(C2=NC3(CCN(C(=O)COc4cccc(C)c4)CC3)ON2)cc1 | i
CC1(C)C(=O)CCC2(C)C1C(O)C=C1COC(=O)C12O (stereo unspecified) | i
COc1ccc(NC(=O)c2ccc3c(c2)N(C(=O)c2ccc(OC)cc2)CC3)cc1 | i
Cc1ccc(S(=O)(=O)Nc2ccc3c(c2)CN(CCc2ccc(F)cc2)C(=O)C(C)O3)cc1F (stereo unspecified) | i
Clc1ncoc1-c1c[nH]c2ccccc12 | i
COc1ccc(CN2CCCC3(CC(c4cccc(C(F)(F)F)c4)=NO3)C2)cc1 (stereo unspecified) | i
O[C@]1(c2ccccc2)CCN(Cc2ccncc2)C[C@H]1N1CCCC1 | i
CCOC(=O)C1=C(C)NC(C)=C(C(=O)OC)C1c1cccc([N+](=O)[O-])c1 (stereo unspecified) | i
CC1=CC(=O)CC(C)(C)[C@H]1/C=C/C(CO)O[C@@H]1O[C@H](CO)[C@@H](O)[C@H](O)[C@H]1O (stereo partly specified) | i
CC(=O)N1CCN(c2ccc(OC[C@H]3CO[C@](Cn4ccnc4)(c4ccc(Cl)cc4Cl)O3)cc2)CC1 | i
Cc1ccc(CCNC(=O)Cn2ccc3cc(S(=O)(=O)N4CCCCC4)ccc32)cc1 | i
C=C(C(=O)O)[C@@H]1CC=C2CCC[C@H](C)[C@@]2(C)C1 | i
Cn1c(=O)c2ccccc2n2c(CCC(=O)NCCCN3CCN(c4cccc(Cl)c4)CC3)nnc12 | i
CCOCCCN1C(=O)c2cc3c(OC)ccc(OC)c3n2CC1(C)C(=O)NC1CCCCC1 (stereo unspecified) | i
C/C(=C/C=C\C=C\Cc1cnco1)[C@@H](O)C(C)(C)C(N)=O | i
CC1(C(=O)NC2CCCCCC2)Cc2ccccc2C(=O)N1CCN1CCOCC1 (stereo unspecified) | i
CNC(=O)N1CCC(C2CCN(C(=O)Cc3c(F)cccc3Cl)C2)CC1 (stereo unspecified) | i
Cc1ccc([C@@H]2CN(c3cc(N4CCC(O)CC4)ncn3)C[C@H]2N(C)C)cc1 | + | MTase-Glo counter=-3%
CC1(C)C(=O)Nc2ccc(S(=O)(=O)N3CCCC(c4nn[nH]n4)C3)cc21 (stereo unspecified) | i
O=C(Nc1ccc2ncnc(N3CCCCC3)c2c1)c1cc(F)ccc1F | + | MTase-Glo counter=5.4µM*
CC[C@H](NC(=O)c1c(C)c(-c2ccccc2)nc2ccccc12)c1ccccc1 | i
SMILES | Methyltransferases | others
CCOC(=O)CNC(=O)[C@@H]1CCCN1C(=O)Cc1ccccc1 | i
Cc1ccc(NC(=O)Cn2c(=O)oc3cc(S(=O)(=O)NCc4ccccc4)ccc32)cc1C | i
CN(C)CCOC(C)(c1ccccc1)c1ccccn1 (stereo unspecified) | i
C=CC1C(O[C@@H]2O[C@H](CO)[C@@H](O)[C@H](O)[C@H]2O)OC=C(C(=O)OC)C1CC(=O)O (stereo partly specified) | i
CC(C)CCn1c(=O)c2ccc(C(=O)NC(C)C)cc2n2c(=O)n(Cc3ccccc3Cl)nc12 | i
COc1cncc(Nc2ncc(-c3ccccc3OC)c3c2OCC3)c1 | + | MTase-Glo counter=-3%[85.7 µM]
Cc1ccc(S(=O)(=O)Nc2nc3ccc(C)cc3nc2Nc2ccc3c(c2)n(C)c(=O)n3C)cc1 | i
O=S(=O)(c1ccccc1)c1nnn2c1nc(N1CCCCC1)c1ccccc12 | i
c1ccc(CO[C@H]2COCCN(c3nc4ccccc4o3)C2)cc1 | + | MTase-Glo counter=-4%[85.7 µM]
CC1CCN(CCCNC(=O)CCc2nnc3n(Cc4ccccc4)c(=O)c4ccccc4n23)CC1 | +
